From the supplement of paper PMC6897291
Where a name gives a salt, the structure may show the parent alone.

These compounds were tested on U-2932 (assay: growth inhibition by drug alone (1 - RLU/untreated control) (fraction); higher = stronger inhibition). Conditions: 1000 nM; time (day): 4; 177Lu-lilotomab satetraxetan 0 ug/ml.
How it was run: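 Compound doses on the pre-printed Selleck Cambridge Cancer Compound library plates were 10/100 nM for RIVA cells and 10/1,000 nM for U-2932 cells, seeded at 3,000 cells/well. Before seeding, cells were washed after 18 h with or without a radiolabelled anti-CD37 antibody conjugate (~600 MBq/mg; 0.5 µg/ml RIVA, 1 µg/ml U-2932). Growth inhibition was derived from RealTime-Glo luminescence relative to untreated no-drug control wells. Readings were taken daily starting on day 3, each after 1 h at 37°C, and each well's RLU was divided by the mean of 48 such wells per plate and subtracted from 1.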
`COc1ccc(S(=O)(=O)Nc2cccnc2Nc2ccc(O)cc2)cc1` was tested, and the “growth inhibition by drug alone” value was 0.918. With `C[C@]12CCC(=O)C=C1CC[C@@H]1[C@@H]2[C@@H](O)C[C@@]2(C)[C@H]1CC[C@]2(O)C(=O)CO` [Hydrocortisone (Cortisol)] the “growth inhibition by drug alone” value was 0.304. In the case of `COc1cc(OC2CCN(C)CC2)ccc1Nc1ncc2c(n1)n(C1CCCC1)c(=O)n2C`, the “growth inhibition by drug alone” value is reported as -0.184. `Nc1nc(F)nc2c1ncn2[C@@H]1O[C@H](CO)[C@@H](O)[C@@H]1O` [Fludarabine (Fludara)] was tested, and the “growth inhibition by drug alone” value was 0.000892. With `Nc1nc(Nc2ccc(S(N)(=O)=O)cc2)nn1C(=O)c1c(F)cccc1F` the “growth inhibition by drug alone” value was 0.39. `Nc1ncn([C@@H]2O[C@H](CO)[C@@H](O)[C@H]2O)c(=O)n1` [Azacitidine (Vidaza)] was tested, and the “growth inhibition by drug alone” value was -0.0618. `COc1cc2nccc(Oc3ccc(NC(=O)NC4CC4)c(Cl)c3)c2cc1C(N)=O` [E7080 (Lenvatinib)] was tested, and the “growth inhibition by drug alone” value was -0.0139. `Nc1ccn([C@@H]2O[C@H](CO)[C@@H](O)[C@@H]2O)c(=O)n1` [Cytarabine] was tested, and the “growth inhibition by drug alone” value was 0.568. `Nc1cccc2c1C(=O)N(C1CCC(=O)NC1=O)C2=O` (stereo not drawn) [Pomalidomide] was tested, and the “growth inhibition by drug alone” value was 0.25. With `CN(C)c1nc(N(C)C)nc(N(C)C)n1` [Altretamine (Hexalen)] the “growth inhibition by drug alone” value was -0.0758. In the case of `Cc1[nH]c(/C=C2\C(=O)Nc3ccc(S(=O)(=O)N(C)c4cccc(Cl)c4)cc32)c(C)c1C(=O)N1CCN(C)CC1`, the “growth inhibition by drug alone” value is reported as -0.0391. For `O=C(O[C@@H]1Cc2c(O)cc(O)cc2O[C@@H]1c1cc(O)c(O)c(O)c1)c1cc(O)c(O)c(O)c1` [(-)-Epigallocatechin gallate], the “growth inhibition by drug alone” value was -0.0657. In the case of `CCc1c2c(nc3ccc(OC(=O)N4CCC(N5CCCCC5)CC4)cc13)-c1cc3c(c(=O)n1C2)COC(=O)[C@]3(O)CC` [Irinotecan HCl Trihydrate (Campto)], the “growth inhibition by drug alone” value is reported as 0.921. `S=C(NCc1ccc2c(c1)OCO2)N1CCN(c2ncnc3c2oc2ccccc23)CC1` [Amuvatinib (MP-470)] was tested, and the “growth inhibition by drug alone” value was 0.471. For `COc1ccc2c3n(c(=NC(=O)c4cccnc4)nc2c1OC)CCN3`, the “growth inhibition by drug alone” value was 0.128. For `C#Cc1cccc(Nc2ncnc3cc(OCCOC)c(OCCOC)cc23)c1` [Erlotinib HCl], the “growth inhibition by drug alone” value was 0.715. For `Cc1ccc(-c2cc(C(F)(F)F)nn2-c2ccc(S(N)(=O)=O)cc2)cc1` [Celecoxib], the “growth inhibition by drug alone” value was -0.0104. In the case of `N#CC[C@H](C1CCCC1)n1cc(-c2ncnc3[nH]ccc23)cn1`, the “growth inhibition by drug alone” value is reported as -0.0506. With `CCc1cncnc1N1CCN(Cc2nc3ccc(C(F)(F)F)cc3[nH]2)CC1` the “growth inhibition by drug alone” value was 0.102. For `CCN(CC)C(=S)SSC(=S)N(CC)CC` [Disulfiram (Antabuse)], the “growth inhibition by drug alone” value was 0.982. With `CC(C)[C@H](C(=O)Nc1ccc(C(=O)NO)cc1)c1ccccc1` the “growth inhibition by drug alone” value was 0.964. In the case of `CC(=O)O[C@]1(C(C)=O)CC[C@H]2[C@@H]3C=C(C)C4=CC(=O)CC[C@]4(C)[C@H]3CC[C@@]21C` [Megestrol Acetate], the “growth inhibition by drug alone” value is reported as 0.112. For `COc1cc2ncnc(Nc3cccc(Br)c3)c2cc1OC`, the “growth inhibition by drug alone” value was -0.00581. With `N#Cc1ccc(C(c2ccc(C#N)cc2)n2cncn2)cc1` [Letrozole] the “growth inhibition by drug alone” value was -0.0542. With `CC(=O)c1c(C)c2cnc(Nc3ccc(N4CCNCC4)cn3)nc2n(C2CCCC2)c1=O` the “growth inhibition by drug alone” value was -0.0097. For `COc1cccc2c1C(=O)c1c(O)c3c(c(O)c1C2=O)C[C@@](O)(C(=O)CO)C[C@@H]3O[C@H]1C[C@H](N)[C@H](O)[C@H](C)O1` [Doxorubicin (Adriamycin)], the “growth inhibition by drug alone” value was 0.983. In the case of `CC(C)(C)c1[nH]cnc1/C=c1\[nH]c(=O)/c(=C/c2ccccc2)[nH]c1=O` [NPI-2358 (Plinabulin)], the “growth inhibition by drug alone” value is reported as 0.971. In the case of `COc1cc(Nc2ncc3c(n2)-c2ccc(Cl)cc2C(c2c(F)cccc2OC)=NC3)ccc1C(=O)O` [MLN8237 (Alisertib)], the “growth inhibition by drug alone” value is reported as 0.128. In the case of `O=c1[nH]cc(F)c(=O)[nH]1` [Adrucil (Fluorouracil)], the “growth inhibition by drug alone” value is reported as 0.0179. With `CC(C)c1ccc(Cn2ccc3c4c(N)nc(NC5CC5)nc4ccc32)cc1` the “growth inhibition by drug alone” value was 0.977. For `CC/C(=C(\c1ccccc1)c1ccc(OCCN(C)C)cc1)c1ccccc1` [Tamoxifen Citrate (Nolvadex)], the “growth inhibition by drug alone” value was 0.0715. `Cn1cc(C2=C(c3ccc(Cl)cc3Cl)C(=O)NC2=O)c2ccccc21` was tested, and the “growth inhibition by drug alone” value was -0.0468. With `c1ccc(-c2nn3c(c2-c2ccnc4cc(OCCN5CCOCC5)ccc24)CCC3)nc1` the “growth inhibition by drug alone” value was -0.0245. For `O=C(NCCS(=O)(=O)c1ccc(C(F)(F)F)cn1)c1ccc(Cl)cc1`, the “growth inhibition by drug alone” value was 0.00465. For `Cc1ccc(S(=O)(=O)C=CC#N)cc1`, the “growth inhibition by drug alone” value was 0.09. With `CCC1=C[C@@H]2CN(C1)Cc1c([nH]c3ccccc13)[C@@](C(=O)OC)(c1cc3c(cc1OC)N(C)[C@H]1[C@@](O)(C(=O)OC)[C@H](OC(C)=O)[C@]4(CC)C=CCN5CC[C@]31[C@@H]54)C2` [Vinorelbine (Navelbine)] the “growth inhibition by drug alone” value was 0.976. For `Cc1cc(Nc2cc(N3CCN(C)CC3)nc(/C=C/c3ccccc3)n2)n[nH]1`, the “growth inhibition by drug alone” value was 0.0113. With `CN(N=O)C(=O)N[C@@H](C=O)[C@@H](O)[C@H](O)[C@H](O)CO` [Streptozotocin (Zanosar)] the “growth inhibition by drug alone” value was -0.0755.
